According to PubChem BioAssay:
Activity calls are given as the source filed them. Unless noted, how the calls were made is not given here.

Tests used:
[1] = compound effects on lung adenocarcinoma cell viability – A549, calcein-AM fluorescence, 48 h, basal, profiling panel (AID 1162); settings: higher = more signal; further: test concentration not given here
[2] = compound effects on differentiated 3T3-L1 adipocyte viability – cell-based, 3T3-L1 adipocytes, calcein-AM fluorescence, 48 h, basal, profiling panel (AID 1163); settings: 3T3-L1 adipocytes viability, higher = more signal; further: test concentration not given here
[3] = compound effects on hepatocellular carcinoma cell viability – HepG2, calcein-AM fluorescence, 48 h, basal, profiling panel (AID 1164); settings: higher = more signal; further: test concentration not given here
[4] = compound effects on multiple myeloma cell viability – MM1S, calcein-AM fluorescence, 48 h, basal, profiling panel (AID 1165); settings: higher = more signal;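 further: viability of MM1S multiple myeloma cells under basal unstimulated conditions; test concentration not given here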
[5] = calcein-AM signal in unstimulated myeloma cells – cell-based, calcein-AM fluorescence, 48 h, PK04 Diversity Set, profiling panel (AID 1166); settings: RPMI8226 myeloma viability, higher = more signal;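 further: cells grown under basal conditions without added stimulus; test concentration not given here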
[6] = JC-1 mitochondrial signal, unstimulated HepG2 cells – cell-based, JC-1 fluorescence, 24 h, 100 nL compound, profiling panel (AID 1167); settings: HepG2 mitochondrial potential, higher = more signal; further: test concentration not given here
[7] = JC-1 mitochondrial signal, unstimulated adipocytes – cell-based, JC-1 fluorescence, 3T3-L1 adipocytes, 24 h, 100 nL compound, profiling panel (AID 1168); settings: JC-1 mitochondrial fluorescence, higher = more signal, called active from +8 up or from −8 down; further: test concentration not given here
[8] = JC-1 mitochondrial signal, unstimulated myeloma cells – cell-based, JC-1 fluorescence, RPMI8226, 24 h, 100 nL compound, profiling panel (AID 1169); settings: JC-1 mitochondrial potential fluorescence, higher = more signal; further: test concentration not given here
[9] = JC-1 mitochondrial signal, unstimulated MM1S myeloma – cell-based, JC-1 fluorescence, 24 h, 100 nL compound, profiling panel (AID 1170); settings: MM1S mitochondrial potential, higher = more signal; further: test concentration not given here
[10] = resazurin metabolic signal in A549 cells – cell-based, resazurin fluorescence, 24 h, PK04 Diversity Set, profiling panel (AID 1171); settings: A549 viability, higher = more signal, called active from +8 up or from −8 down; further: test concentration not given here
[11] = resazurin metabolic signal in HepG2 cells – cell-based, resazurin fluorescence, 24 h, PK04 Diversity Set, profiling panel (AID 1172); settings: HepG2 viability, higher = more signal; further: test concentration not given here
[12] = budding yeast growth changes without added modifier – OD600, strain BY4716, 24 h, basal condition, primary screen (AID 1173); settings: S. cerevisiae BY4716 growth, OD600, 24 h; higher = more signal, called active from +8 up or from −8 down
[13] = viability profiling in MM1S myeloma cells – cell-based, resazurin fluorescence, basal, 24 h, PK04 Diversity Set, profiling panel (AID 1174); settings: higher = more signal, called active from +8 up or from −8 down; further: test concentration not given here
[14] = biological target: Dihydroorotate dehydrogenase (quinone), mitochondrial (Plasmodium falciparum (isolate 3D7)) (UniProt Q08210); assay: inhibition of P. falciparum DHODH – biochemical, C-terminal His tag, absorbance 600 nm, primary screen (AID 1175); settings: PfDHODH enzyme, DCIP absorbance 600 nm; higher = more signal, called active from +8 up or from −8 down;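 further: recombinant parasite enzyme with a five histidine tag at its C terminus; test concentration not given here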
[15] = inhibition of PAO1 biofilm formation – strain PAO1, LB-PBS medium, absorbance 600 nm, primary screen (AID 1176); further: test concentration not given here; settings: P. aeruginosa PAO1 growth/biofilm, A600, 12 h; higher = more signal
[16] = growth modulation of vineyard yeast isolate – strain RM11-1a, OD600, basal, 24 h, primary screen (AID 1177);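 further: cultures grown under basal conditions with no added stressor; test concentration not given here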; settings: S. cerevisiae RM11-1a growth, OD600, 24 h; higher = more signal, called active from +8 up or from −8 down
[17] = growth of efflux-deficient E. coli DRC39 – strain DRC39, OD650, 24 h, E. coli filamentation inducers, primary screen (AID 1178);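 further: growth measured as culture turbidity by optical density at 650 nm; test concentration not given here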; settings: E. coli DRC39 acrAB, higher = more signal, called active from +8 up or from −8 down
[18] = growth of efflux-deficient E. coli DRC39 – strain DRC39, OD650, 48 h, E. coli filamentation inducers, primary screen (AID 1179);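 further: screen aims at cell division blockers that make cells filament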; settings: E. coli DRC39 delta-acrAB growth, higher = more signal, called active from +8 up or from −8 down
[19] = viability profiling in RPMI8226 myeloma cells – cell-based, resazurin fluorescence, basal, 24 h, PK04 Diversity Set, profiling panel (AID 1180); settings: higher = more signal;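 further: RPMI8826 multiple myeloma cell line at 5000 cells per well; test concentration not given here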
[20] = biological target: E3 ubiquitin-protein ligase XIAP (Homo sapiens) (UniProt P98170); assay: small molecules binding XIAP protein – biophysical, small-molecule microarray, fluorescence 635 nm, primary screen (AID 1181); settings: higher = more signal;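 further: score merges 667 nm emission and signal to noise over triplicate slides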
Sequence of E3 ubiquitin-protein ligase XIAP (Homo sapiens) (P98170 whole entry, looked up): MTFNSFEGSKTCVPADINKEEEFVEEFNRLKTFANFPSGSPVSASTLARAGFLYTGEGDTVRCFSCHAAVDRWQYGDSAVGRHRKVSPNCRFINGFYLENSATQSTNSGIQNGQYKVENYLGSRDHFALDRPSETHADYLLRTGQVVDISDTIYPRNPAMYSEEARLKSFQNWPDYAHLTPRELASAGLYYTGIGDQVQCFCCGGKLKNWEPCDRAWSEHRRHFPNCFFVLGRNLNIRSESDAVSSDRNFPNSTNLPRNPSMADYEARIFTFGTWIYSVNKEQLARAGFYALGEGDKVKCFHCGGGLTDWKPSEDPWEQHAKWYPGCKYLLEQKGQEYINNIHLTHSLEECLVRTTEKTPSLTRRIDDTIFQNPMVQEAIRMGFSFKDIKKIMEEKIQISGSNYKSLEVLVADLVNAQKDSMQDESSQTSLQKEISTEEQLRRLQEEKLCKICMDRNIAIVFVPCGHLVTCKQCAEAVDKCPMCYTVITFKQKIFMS

Sequence of Dihydroorotate dehydrogenase (quinone), mitochondrial (Plasmodium falciparum (isolate 3D7)) (Q08210 whole entry, looked up): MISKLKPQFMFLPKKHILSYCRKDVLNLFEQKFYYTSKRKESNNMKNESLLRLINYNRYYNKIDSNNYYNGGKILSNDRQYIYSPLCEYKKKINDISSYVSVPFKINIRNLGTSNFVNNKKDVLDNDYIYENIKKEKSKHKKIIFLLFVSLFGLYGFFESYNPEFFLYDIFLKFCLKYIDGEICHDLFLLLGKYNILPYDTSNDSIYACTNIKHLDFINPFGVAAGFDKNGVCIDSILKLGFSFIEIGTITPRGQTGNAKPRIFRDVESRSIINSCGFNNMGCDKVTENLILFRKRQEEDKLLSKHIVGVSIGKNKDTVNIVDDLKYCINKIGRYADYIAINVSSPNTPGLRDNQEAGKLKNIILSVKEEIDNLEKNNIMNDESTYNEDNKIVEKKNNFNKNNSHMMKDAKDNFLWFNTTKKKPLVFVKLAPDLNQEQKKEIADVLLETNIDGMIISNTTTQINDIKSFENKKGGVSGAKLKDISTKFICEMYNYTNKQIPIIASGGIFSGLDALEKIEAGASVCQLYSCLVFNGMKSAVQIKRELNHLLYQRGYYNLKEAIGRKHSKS

| SMILES | z-score [1] | z-score [2] | z-score [3] | z-score [4] | z-score [5] | z-score [6] | z-score [7] | z-score [8] | z-score [9] | z-score [10] | z-score [11] | z-score [12] | z-score [13] | composite z-score [14] | z-score [15] | z-score [16] | z-score [17] | z-score [18] | z-score [19] | composite z-score [20] |
| --- | --- | --- | --- | --- | --- | --- | --- | --- | --- | --- | --- | --- | --- | --- | --- | --- | --- | --- | --- | --- |
| Cc1ccc(S[C@]2(C(=O)NC(C)C)CC(=O)N(Cc3ccccc3)[C@@H]2c2ccc(CO)cc2I)cc1 | 0.15 | 0.547 | 1 | -2.02 | -1.69 | 0.744 | 0.98 (inactive) | -0.25 | -1.23 | -1.13 (inactive) | -0.885 | -2.23 (inactive) | -3.48 (inactive) | -0.489 (inactive) | 0.003 (inactive) | -0.101 (inactive) | -0.0759 (inactive) | 0.494 (inactive) | -2.8 | 0.301 |
| C=C(CCCC)C(=O)CC[C@H](OC(=O)c1ccccc1-c1ccccc1C(=O)O)c1cccc(OCCO)c1 | -0.186 | 0.415 | -0.73 | -3.37 | -2.88 | -0.789 | 0.379 (inactive) | -0.451 | -0.507 | -0.611 (inactive) | -1.01 | -1.21 (inactive) | -0.821 (inactive) | -0.347 (inactive) | 1.09 (inactive) | 0.0742 (inactive) | -0.778 (inactive) | -0.689 (inactive) | -0.432 | -0.138 |
| O=C1O[C@H](c2ccccc2)[C@H](c2ccccc2)N2[C@H]1[C@@H](C(=O)O)[C@]1(C(=O)Nc3ccc(C#CC4(O)CCCCCC4)cc31)[C@H]2c1ccccc1OCCO | 0.631 | 0.0596 | -0.0165 | -3.38 | -4.15 | -2.61 | -0.521 (inactive) | -0.911 | -0.681 | 0.95 (inactive) | 1.15 | -1.72 (inactive) | -0.65 (inactive) | -2.25 (inactive) | -0.645 (inactive) | 3.22 (inactive) | 0.703 (inactive) | 0.732 (inactive) | 0.305 | -0.0666 |
| CCCCN1CC=CC23O[C@@H]4/C=C\CCCOC(=O)C4[C@H]2C(=O)N(CCCCCCO)[C@@H]3C1=O (stereo not given in full) | -0.0075 | 1.61 | 0.331 | 1.42 | 0.88 | 0.608 | 1.38 (inactive) | 0.16 | -1.05 | 0.851 (inactive) | 0.646 | -0.556 (inactive) | 1.21 (inactive) | -1.97 (inactive) | 0.454 (inactive) | -0.874 (inactive) | 0.564 (inactive) | 0.924 (inactive) | 0.983 | -0.159 |
